According to PubChem BioAssay (NCATS):
Records with an inconclusive call do not appear. A call without a number means that no potency is given here. Calls of active or inactive are those of the source. Calls come from the whole dose curve; as a rule, active = well fitted curve in the direction sought with a large enough effect; inconclusive = small, poorly fitted or top-dose-only effect, or another doubt; inactive = no such curve, though single readings can be large; an effect the other way counts as inactive or inconclusive. Numbered stars: 1 amine (or outer) side, 2 acyl side, 3 side chain; on linkers, the order of the positions; unused ones are H or OH. Bridge positions count the residues as written; N and C are the ends. Square brackets hold non-standard residues; d marks the D form. Peptide text beside a SMILES is read from it. I, II: the chains in the order shown. Actinocin(9to1) = Cc1c2oc3c(C)ccc(C(=O)[*:1])c3nc-2c(C(=O)[*:2])c(N)c1=O; NMeV = CN[C@H](C(=O)O)C(C)C; Sar = CNCC(=O)O
Note: nearly all actives have a fitted effect of over 60% in size.
Potency is the fitted concentration of half-maximal effect.

Assay: qHTS of pediatric cancer cell lines to identify multiple opportunities for drug repurposing: Confirmatory screen for Saos-2 cells (AID 1347127)
Conditions: Saos-2 osteosarcoma cell viability; series mostly up to 45.9 µM
Procedure, shortened: (§1)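 Viability after 48 h compound treatment at 37C, 500-1,000 cells/well, read as ATP luminescence with CellTiter-Glo. Primary screens used 11-point (MIPE, 0.78 nM-46 µM) or 8-point (NPC, 0.59 nM-46 µM) final concentrations; follow-up screens used 11-point dilutions.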
With `CN(C)/N=N/c1nc[nH]c1C(N)=O` the Potency was “inactive”. For `CC1(C)O[C@@H]2C[C@H]3[C@@H]4C[C@H](F)C5=CC(=O)CC[C@]5(C)[C@H]4[C@@H](O)C[C@]3(C)[C@]2(C(=O)CO)O1`, the Potency was “inactive”. With `C=C1C[C@H]2[C@@H]3C=C(C)C4=CC(=O)CC[C@]4(C)[C@H]3CC[C@]2(C)[C@@]1(OC(C)=O)C(C)=O` the Potency was “inactive”. In the case of `CC(=O)OCC(=O)[C@@]12N=C(C)O[C@@H]1C[C@H]1[C@@H]3CCC4=CC(=O)C=C[C@]4(C)[C@H]3[C@@H](O)C[C@@]12C`, the Potency was 0.737 µM (active). For `C[C@@H]1C[C@H]2[C@@H]3CCC4=CC(=O)C=C[C@]4(C)[C@@]3(F)[C@@H](O)C[C@]2(C)[C@H]1C(=O)CO`, the Potency was “inactive”. With `CCCCCCC[N+](CC)(CC)CCCCc1ccc(Cl)cc1` the Potency was 11.7 µM (active). In the case of `C[C@]12CCC(=O)C=C1CC[C@H]1[C@@H]3CC[C@](O)(C(=O)CO)[C@@]3(C)C[C@H](O)[C@@]12F`, the Potency was “inactive”. In the case of `Oc1ccc(O)cc1`, the Potency was “inactive”. For `OC[C@H]1O[C@@H](n2cnc3c(=S)nc[nH]c32)[C@H](O)[C@@H]1O`, the Potency was 4.65 µM (active). In the case of `O=C(CCCN1CCC(O)(c2ccc(Br)cc2)CC1)c1ccc(F)cc1`, the Potency was “inactive”. For `COc1cc(C=C2CCC/C(=C\c3ccc(O)c(OC)c3)C2=O)ccc1O`, the Potency was 11.7 µM (active). For `CCCCC(CC)CN=C(N)NC(N)=NCCCCCCN=C(N)NC(N)=NCC(CC)CCCC` (stereo not drawn), the Potency was 16.5 µM (active). For `CC1(C)O[C@@H]2C[C@H]3[C@@H]4CCC5=CC(=O)CC[C@]5(C)[C@@]4(F)[C@@H](O)C[C@]3(C)[C@]2(C(=O)CCl)O1`, the Potency was “inactive”. In the case of `C[C@H]1C[C@H]2[C@@H]3CCC4=CC(=O)C=C[C@]4(C)[C@@]3(Cl)[C@@H](O)C[C@]2(C)[C@@]1(O)C(=O)CO`, the Potency was “inactive”. With `CC(=O)OCC(=O)[C@@]1(OC(C)=O)[C@@H](C)C[C@H]2[C@@H]3C[C@H](F)C4=CC(=O)C=C[C@]4(C)[C@@]3(F)[C@@H](O)C[C@@]21C` the Potency was “inactive”. With `C[C@]12C=CC(=O)C=C1CC[C@@H]1[C@@H]2[C@@H](O)C[C@@]2(C)[C@H]1CC[C@]2(O)C(=O)CO` the Potency was “inactive”. With `CC(=O)O[C@]1(C(C)=O)CC[C@H]2[C@@H]3C[C@H](C)C4=CC(=O)CC[C@]4(C)[C@H]3CC[C@@]21C` the Potency was “inactive”. For `NC(CO)(CO)CO`, the Potency was “inactive”. For `NC(=O)CC[C@@H]1NC(=O)[C@H](Cc2ccccc2)NC(=O)[C@H](Cc2ccc(O)cc2)NC(=O)CCSSC[C@@H](C(=O)N2CCC[C@H]2C(=O)N[C@@H](CCCN=C(N)N)C(=O)NCC(N)=O)NC(=O)[C@H](CC(N)=O)NC1=O`, the Potency was “inactive”. For `CCC(C(=O)OCCN(CC)CC)c1ccccc1` (stereo not drawn), the Potency was “inactive”. With `CC(=O)Oc1ccc(C(c2ccc(OC(C)=O)cc2)c2ccccn2)cc1` the Potency was “inactive”. With `COCc1c(C(C)C)nc(C(C)C)c(/C=C/[C@@H](O)C[C@@H](O)CC(=O)O)c1-c1ccc(F)cc1` the Potency was 0.0657 µM (active).

Assay: qHTS of pediatric cancer cell lines to identify multiple opportunities for drug repurposing: Confirmatory screen for SK-N-SH cells (AID 1347129);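 note: cells exposed to compound for 48 h before viability read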
Conditions: SK-N-SH neuroblastoma cell viability; series mostly up to 46.1 µM
Procedure, shortened: as §1
For `CN(C)/N=N/c1nc[nH]c1C(N)=O`, the Potency was “inactive”. With `CC1(C)O[C@@H]2C[C@H]3[C@@H]4C[C@H](F)C5=CC(=O)CC[C@]5(C)[C@H]4[C@@H](O)C[C@]3(C)[C@]2(C(=O)CO)O1` the Potency was “inactive”. For `C=C1C[C@H]2[C@@H]3C=C(C)C4=CC(=O)CC[C@]4(C)[C@H]3CC[C@]2(C)[C@@]1(OC(C)=O)C(C)=O`, the Potency was “inactive”. For `C[C@@H]1C[C@H]2[C@@H]3CCC4=CC(=O)C=C[C@]4(C)[C@@]3(F)[C@@H](O)C[C@]2(C)[C@H]1C(=O)CO`, the Potency was “inactive”. With `CCOc1ccc2nc3cc(N)ccc3c(N)c2c1` the Potency was 14.8 µM (active). For `CC(=O)OCC(=O)[C@@]1(O)[C@H](C)C[C@H]2[C@@H]3CCC4=CC(=O)C=C[C@]4(C)[C@@]3(F)[C@@H](O)C[C@@]21C`, the Potency was “inactive”. In the case of `CCCCC(=O)O[C@]1(C(=O)CO)CC[C@H]2[C@@H]3CCC4=CC(=O)CC[C@]4(C)[C@H]3[C@@H](O)C[C@@]21C`, the Potency was “inactive”. For `CCCCCCC[N+](CC)(CC)CCCCc1ccc(Cl)cc1`, the Potency was 20.9 µM (active). With `C[C@]12CCC(=O)C=C1CC[C@H]1[C@@H]3CC[C@](O)(C(=O)CO)[C@@]3(C)C[C@H](O)[C@@]12F` the Potency was “inactive”. For `C[n+]1c2cc(N)ccc2cc2ccc(N)cc21` (tested in a mixture with another compound), the Potency was 8.33 µM (active). With `COc1cccc2c1C(=O)c1c(O)c3c(c(O)c1C2=O)C[C@@](O)(C(=O)CO)C[C@@H]3O[C@H]1C[C@H](N)[C@H](O)[C@H](C)O1` the Potency was 1.32 µM (active). In the case of `Oc1ccc(O)cc1`, the Potency was “inactive”. For `C[C@@H]1C[C@H]2[C@@H]3C[C@H](F)C4=CC(=O)C(Cl)=C[C@]4(C)[C@@]3(F)[C@@H](O)C[C@]2(C)[C@@]1(O)C(=O)CO`, the Potency was “inactive”. For `CC(C)(C(=O)c1cccnc1)c1cccnc1`, the Potency was “inactive”. In the case of `COc1cc(C=C2CCC/C(=C\c3ccc(O)c(OC)c3)C2=O)ccc1O`, the Potency was 18.7 µM (active). In the case of `COc1c(C)c2c(c(O)c1C/C=C(\C)CCC(=O)O)C(=O)OC2`, the Potency was 18.7 µM (active). In the case of `CC(=O)[C@H]1CC[C@H]2[C@@H]3C[C@H](C)C4=CC(=O)CC[C@]4(C)[C@H]3[C@@H](O)C[C@]12C`, the Potency was “inactive”. For `Cc1c2oc3c(C)ccc(C(=O)N[C@@H]4C(=O)N[C@H](C(C)C)C(=O)N5CCC[C@H]5C(=O)N(C)CC(=O)N(C)[C@@H](C(C)C)C(=O)O[C@@H]4C)c3nc-2c(C(=O)N[C@@H]2C(=O)N[C@H](C(C)C)C(=O)N3CCC[C@H]3C(=O)N(C)CC(=O)N(C)[C@@H](C(C)C)C(=O)O[C@@H]2C)c(N)c1=O` (I: T[dV]P[Sar][NMeV] / II: T[dV]P[Sar][NMeV]; ester I:1-I:C, II:1-II:C; linker I:N-II:N via Actinocin(9to1)), the Potency was 0.0118 µM (active). With `CCCCC(CC)CN=C(N)NC(N)=NCCCCCCN=C(N)NC(N)=NCC(CC)CCCC` (stereo not drawn) the Potency was 11.8 µM (active). For `CC(=O)OCC(=O)[C@@]1(O)CC[C@H]2[C@@H]3CCC4=CC(=O)C=C[C@]4(C)[C@H]3[C@@H](O)C[C@@]21C`, the Potency was “inactive”. For `C[C@H]1C[C@H]2[C@@H]3CCC4=CC(=O)C=C[C@]4(C)[C@@]3(Cl)[C@@H](O)C[C@]2(C)[C@@]1(O)C(=O)CO`, the Potency was “inactive”. In the case of `CC(=O)OCC(=O)[C@@]1(OC(C)=O)[C@@H](C)C[C@H]2[C@@H]3C[C@H](F)C4=CC(=O)C=C[C@]4(C)[C@@]3(F)[C@@H](O)C[C@@]21C`, the Potency was “inactive”. For `C[C@]12C=CC(=O)C=C1CC[C@@H]1[C@@H]2[C@@H](O)C[C@@]2(C)[C@H]1CC[C@]2(O)C(=O)CO`, the Potency was “inactive”. For `NC(CO)(CO)CO`, the Potency was “inactive”. For `NC(=O)CC[C@@H]1NC(=O)[C@H](Cc2ccccc2)NC(=O)[C@H](Cc2ccc(O)cc2)NC(=O)CCSSC[C@@H](C(=O)N2CCC[C@H]2C(=O)N[C@@H](CCCN=C(N)N)C(=O)NCC(N)=O)NC(=O)[C@H](CC(N)=O)NC1=O`, the Potency was “inactive”. With `CCC(C(=O)OCCN(CC)CC)c1ccccc1` (stereo not drawn) the Potency was “inactive”. With `C[C@]12C=CC(=O)C=C1[C@@H](F)C[C@@H]1[C@@H]2[C@@H](O)C[C@@]2(C)[C@H]1CC[C@]2(O)C(=O)CO` the Potency was “inactive”. For `CC(=O)Oc1ccc(C(c2ccc(OC(C)=O)cc2)c2ccccn2)cc1`, the Potency was “inactive”. For `COCc1c(C(C)C)nc(C(C)C)c(/C=C/[C@@H](O)C[C@@H](O)CC(=O)O)c1-c1ccc(F)cc1`, the Potency was 0.418 µM (active). In the case of `CN(C)C(=S)SC(=S)N(C)C`, the Potency was “inactive”. In the case of `CC(=O)OCC(=O)[C@@]12OC(C)(C)O[C@@H]1C[C@H]1[C@@H]3C[C@H](F)C4=CC(=O)C=C[C@]4(C)[C@@]3(F)[C@@H](O)C[C@@]12C`, the Potency was “inactive”.
